Source: PubChem BioAssay (NCI)
The panel holds about 83,000 compounds, 20% with a hit somewhere; the sample as a whole holds those more often.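 Plates (96-well) were seeded with cells, treated with compound at one concentration, and incubated for 48 hours before percent growth was determined.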 The source made the active and inactive calls. Rule for the calls: active = growth percent below 10; inactive = the rest.

Legend:
Test in all cases: NCI-60 one-dose screen, 48 h (100 = growth as untreated, 0 = no growth, -100 = all killed)
Details in all cases: 10 µM unless noted
[1] = tested on: RPMI-8226 leukemia
[2] = tested on: OVCAR-8 ovarian
[3] = tested on: OVCAR-5 ovarian
[4] = tested on: OVCAR-4 ovarian
[5] = tested on: SK-OV-3 ovarian
[6] = tested on: IGROV1 ovarian
[7] = tested on: OVCAR-3 ovarian
[8] = tested on: NCI/ADR-RES ovarian
[9] = tested on: T-47D breast
[10] = tested on: HS 578T breast

Measured: growth

Cn1cc(-c2csc(-c3cn(C)c4ncccc34)n2)c2cc(F)cnc21
inactive: [1] 70.1% | [2] 80.8% | [3] 91.3% | [4] 93.5% | [5] 107% | [6] 84% | [7] 108% | [8] 46.9% | [9] 52.2%

CN(C)c1ccc2[nH]c3c(C(N)=O)cc(=O)c(=O)c=3oc2c1
inactive: [2] 25.4% | [3] 89% | [4] 49.1% | [5] 82% | [6] 32.5% | [10] 20.4% | [8] 58.1% | [9] 18.1%
active: [1] 5% | [7] -9.97%

O=[N+]([O-])c1cnc(Sc2ccncn2)c([N+](=O)[O-])c1
active: [9] -31.7%
inactive: [1] 67.4% | [2] 97.3% | [3] 102% | [4] 97.8% | [5] 97.2% | [6] 117% | [7] 55.1% | [10] 97.8%

O=C1c2nsnc2C(=O)c2c(F)c(F)c(F)c(F)c21
active: [1] -1.71% | [2] -38.6% | [3] -73.8% | [4] -99.5% | [6] -22.9% | [7] -90.1% | [8] -17.1% | [9] -38.9%
inactive: [5] 32.4%

O=C1OC(c2ccc(-c3ccccc3)cc2)=C/C1=C/c1cccs1
inactive: [1] 138% | [2] 78.9% | [3] 98.5% | [4] 65.5% | [5] 128% | [6] 93% | [7] 89.2% | [10] 98.4% | [9] 33.6%

OCc1nnn(-c2ccccc2)c1CO
inactive: [1] 101% | [2] 109% | [3] 112% | [4] 99.2% | [5] 129% | [6] 108% | [7] 117% | [10] 117% | [9] 114%

C[n+]1ccc(C#N)c2ccccc21
inactive: [1] 94.6% | [2] 111% | [3] 103% | [4] 64.7% | [5] 98.2% | [6] 70.5% | [10] 108% | [9] 88.8%
active: [7] 4.02%

Nc1ccc2c(c1)/C(=N/O)c1cc([N+](=O)[O-])ccc1-2
inactive: [1] 58.9% | [2] 87% | [3] 102% | [4] 84% | [5] 81.6% | [6] 57% | [7] 63.8% | [10] 77.2% | [9] 93%

CCOc1cc(-c2ccc[nH]2)[nH]c1/C=C1\N=C(C)C(C(=O)OC)=C1C
active: [1] -40.5% | [2] -45.8% | [3] -67.6% | [4] -38.6% | [5] -63.7% | [6] -45% | [7] -89.2% | [10] -23.3% | [9] -63.8%

NC(N)=N/N=C(/c1ccccc1)c1ccc(Cl)cc1
active: [7] 5.42% | [10] -22.5%
inactive: [1] 172% | [2] 103% | [3] 96% | [4] 95.2% | [5] 81.2% | [6] 18.7% | [9] 64.5%

Fc1ccc(-c2nnc(/C=C/c3cn(-c4ccccc4)nc3-c3ccccc3)o2)cc1
inactive: [1] 104% | [2] 98.2% | [3] 82.2% | [4] 114% | [5] 85.5% | [6] 97.7% | [7] 119% | [10] 96.9% | [8] 88.2% | [9] 72.6%

Cc1cc(N2CCOCC2)nc(N2CCOCC2)n1
inactive: [1] 99.2% | [2] 104% | [3] 99.7% | [4] 93.9% | [5] 99.2% | [6] 76.6% | [7] 107% | [10] 95.4% | [9] 98%

COc1cc(/C=C/C(=O)N2CCN(C(=O)/C=C/c3ccccc3)CC2)cc(OC)c1OC
inactive: [1] 95.5% | [2] 98.1% | [3] 117% | [4] 97.1% | [5] 122% | [6] 115% | [7] 120% | [10] 113% | [9] 110%

COc1ccc2c(c1)nc(N)c1c3ccccc3cn21
inactive: [1] 80.3% | [2] 87.8% | [3] 113% | [4] 95.6% | [5] 85.6% | [6] 73.1% | [7] 79.3% | [8] 69.1% | [9] 70.7%

O=c1ccn(C2CCCO2)c(=O)[nH]1 (configuration not stated)
inactive: [1] 108% | [2] 102% | [3] 111% | [4] 119% | [5] 112% | [6] 114% | [7] 115% | [10] 112% | [9] 105%
